An excerpt weighted towards active compounds, which were near 4.3% of everything screened.
D3 antag – qHTS of D3 Dopamine Receptor Antagonist: qHTS; D(3) dopamine receptor (Homo sapiens), P35462; D3R cells, DiscoveRx beta-arrestin luminescence, antagonist mode; hits give low values; max response, negative = inhibition, %; 360,000 compounds, 2.5% hits; AID 652054, 2013; in the data active = max response below about -50%; inconclusive = no clear call, values can overlap the other calls; note: % is set by controls: 0 for no effect and ±100 for the full control effect
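Cells plated overnight at 1500 cells/well, then exposed to library compounds with dopamine controls for 90 minutes at 37 degrees C. DiscoveRx reagent added for 30–60 minutes at room temperature; luminescence read, quantitative HTS format.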
GLP1R ag – qHTS of GLP-1 Receptor Agonists; 380,000 compounds, 0.007% hits; Potency, µM (top dose mostly 45.6 µM), for inactives: at the top dose activation, hits mostly activators; HEK293 GLP-1R CRE-luciferase, luminescence, 4-6 h; cells express a hypersensitive GLP-1R form; note: potency is the fitted concentration of half-maximal effect; % of control where 0% means no effect
Target sequence (P43220 whole entry, looked up): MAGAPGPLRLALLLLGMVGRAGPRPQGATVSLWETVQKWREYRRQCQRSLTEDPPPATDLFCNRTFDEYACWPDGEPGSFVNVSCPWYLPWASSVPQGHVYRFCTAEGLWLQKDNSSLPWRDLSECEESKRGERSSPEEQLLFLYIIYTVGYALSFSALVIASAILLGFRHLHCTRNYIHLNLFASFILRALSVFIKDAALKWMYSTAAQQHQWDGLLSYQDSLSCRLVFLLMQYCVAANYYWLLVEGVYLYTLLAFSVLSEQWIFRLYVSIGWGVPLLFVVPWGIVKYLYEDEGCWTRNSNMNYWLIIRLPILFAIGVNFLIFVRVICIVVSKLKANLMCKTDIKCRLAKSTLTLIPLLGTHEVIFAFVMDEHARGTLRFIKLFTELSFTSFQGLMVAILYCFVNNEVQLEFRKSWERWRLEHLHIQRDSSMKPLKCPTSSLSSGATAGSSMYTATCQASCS
D3 ag – qHTS of D3 Dopamine Receptor Agonist: qHTS | AID 652048, 2013 | max activation, % | D3R DiscoveRx beta-arrestin cells, luminescence, 90 min | D(3) dopamine receptor (Homo sapiens), P35462 | 410,000 compounds, 0.58% hits; in the data active = max activation above about 30%; note: 0% is about no effect
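Agonist-mode cell screen: cells plated at 1500/well and incubated overnight at 37 °C, then exposed to library compounds for 90 min at 37 °C. Detection reagent was added for 30–60 min at room temperature, and luminescence was read.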
GLP-1R inv ag – qHTS of GLP-1 Receptor Inverse Agonists (Inhibition Mode). 410,000 compounds, 1.6% hits. HEK293 GLP-1R CRE-luciferase, luminescence, 24 h; GLP-1R form is constitutively active. Glucagon-like peptide 1 receptor (Homo sapiens), P43220. Potency, µM (titrated, usually from 38.3 µM), for inactives: top-dose activity change, negative = inhibition, actives largely listed as inhibitors; note: potency is the fitted concentration of half-maximal effect; % is set by controls: 0 for no effect and ±100 for the full control effect; nearly all actives have a fitted effect of over 55% in size
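Readout was luciferase luminescence, measured 12 min after detection reagent at room temperature. Beforehand, GLP-1R reporter HEK293 cells had sat 12 h, then received compounds for 24 hr at 37 deg C.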
* hit, by the source's call; ! = a repeat was not active. Unless noted, calls come from the whole dose curve; as a rule, active = well fitted curve in the direction sought with a large enough effect; inconclusive = small, poorly fitted or top-dose-only effect, or another doubt; inactive = no such curve, though single readings can be large; an effect the other way counts as inactive or inconclusive.

What do the screens show for `CCCc1ccc(-c2cc(C(=O)N3CCN(c4ccccn4)CC3)c3ccccc3n2)cc1`?
D3 antag: 39; GLP1R ag: -2%; D3 ag: 44*; GLP-1R inv ag: 3.2µM*

How did Cc1ccc(C)c(NC(=O)CCS(=O)(=O)c2cccc3nsnc23)c1 do in these assays?
GLP1R ag: 0%; D3 ag: 1; GLP-1R inv ag: 11%

How did COC(=O)CCN(c1ccccc1)S(=O)(=O)c1cc(-c2cc(C)no2)ccc1OC do in these assays?
D3 antag: 1; GLP1R ag: 20%; D3 ag: 7; GLP-1R inv ag: 33%

Results for Cn1c(=O)cc(OCCCC(=O)NCCN2CCN(c3ccccc3F)CC2)c2ccccc21 ?
D3 antag: inconclusive; GLP1R ag: -6%; D3 ag: 39*; GLP-1R inv ag: 20%

Results for O=C(OCc1nnc(-c2ccccc2)o1)c1cn(-c2ccccc2)nc1-c1ccccc1 ?
D3 antag: 22; GLP1R ag: -1%; D3 ag: 0; GLP-1R inv ag: 13µM*

What do the screens show for `Cc1ccc(C(=O)Cc2nc3ccccc3[nH]2)cc1`?
D3 antag: -51*; GLP1R ag: 6%; D3 ag: -12; GLP-1R inv ag: -27%

Results for CCn1cc(C(=O)NCCc2ccccc2)c(=O)c2cc(F)c(N3CCN(C)CC3)cc21 ?
D3 antag: -19; GLP1R ag: 1%; D3 ag: -1; GLP-1R inv ag: inconclusive

How did C[C@]1(Cn2ccnn2)[C@H](C(=O)O)N2C(=O)C[C@H]2S1(=O)=O do in these assays?
D3 ag: 4

How did NC(=O)C1(N2CCCCC2)CCN(CC(=O)Nc2cc(Cl)ccc2Cl)CC1 do in these assays?
D3 antag: -88*; GLP1R ag: -4%; D3 ag: -62; GLP-1R inv ag: 0%

How did C[C@]12CC[C@@H]3c4ccc(O)cc4CC[C@H]3[C@@H]1CC[C@@H]2OC(=O)CCC1CCCC1 do in these assays?
D3 antag: 72; GLP1R ag: 16%; D3 ag: 45*!; GLP-1R inv ag: 7%

What do the screens show for `CC(=O)C1=C(S(=O)(=O)c2ccc(C)cc2)CS(=O)(=O)C1`?
D3 antag: -67*; GLP1R ag: 7%; D3 ag: -7; GLP-1R inv ag: 50%

Results for O=C(CCCOc1ccc(Cl)cc1Cl)N/N=C/c1ccccc1O ?
D3 antag: -20; GLP1R ag: -4%; D3 ag: 6; GLP-1R inv ag: 4.5µM*

How did Cc1ccc(C(NC(=O)C2CCN(Cc3ccc(Cl)c(Cl)c3)CC2)c2ccccn2)cc1 (stereo not given) do in these assays?
D3 antag: -1; GLP1R ag: -3%; D3 ag: -14; GLP-1R inv ag: inconclusive

How did CC12CCC(C(=O)N(CCCCN3CCN(Cc4ccccc4)CC3)C1=O)C2(C)C (stereo not given) do in these assays?
D3 antag: -74*; GLP1R ag: 2%; D3 ag: -11; GLP-1R inv ag: inconclusive

Results for COc1ccc(OC)c(N2C(=O)CC(Cc3cc(C)cc(C)c3)C2=O)c1 (stereo not given) ?
D3 antag: -192*; GLP1R ag: -10%; D3 ag: -12; GLP-1R inv ag: inconclusive

What do the screens show for `CN(C)C(CNC(=O)c1ccc(C2SCCS2)cc1)c1ccccc1` (stereo not given)?
D3 antag: -53*; GLP1R ag: inconclusive; D3 ag: -26; GLP-1R inv ag: inconclusive

How did CC[C@H](C)[C@H](NC(=O)[C@H](CO)NC(=O)[C@H](CC(N)=O)NC(=O)[C@H](CC(C)C)NC(=O)[C@H](Cc1ccc(O)cc1)NC(=O)[C@H](CCCCN)NC(=O)[C@H](CCCCN)NC(=O)[C@@H](NC(=O)[C@H](C)NC(=O)[C@H](CCSC)NC(=O)[C@H](CCC(N)=O)NC(=O)[C@H](CCCCN)NC(=O)[C@H](CCCNC(=N)N)NC(=O)[C@H](CC(C)C)NC(=O)[C@H](CCCNC(=N)N)NC(=O)[C@@H](NC(=O)[C@H](Cc1ccc(O)cc1)NC(=O)[C@H](CC(N)=O)NC(=O)[C@H](CC(=O)O)NC(=O)[C@@H](NC(=O)[C@H](Cc1ccccc1)NC(=O)[C@@H](NC(=O)[C@H](C)NC(=O)[C@H](CC(=O)O)NC(=O)[C@H](CO)NC(=O)[C@@H](N)Cc1c[nH]cn1)C(C)C)[C@@H](C)O)[C@@H](C)O)C(C)C)C(=O)N[C@@H](CC(C)C)C(=O)N[C@@H](CC(N)=O)C(=O)O do in these assays?
GLP1R ag: 13%

What do the screens show for `Cc1cccc(N(CC(=O)NCCSc2ccc(Cl)cc2)S(C)(=O)=O)c1C`?
GLP1R ag: -3%; D3 ag: 6; GLP-1R inv ag: inconclusive

Results for CCOC(=O)C1CCCCN1Cc1cccc(OCc2ccccc2)c1 (stereo not given) ?
D3 antag: 4; GLP1R ag: -6%; D3 ag: -10; GLP-1R inv ag: 10µM*

What do the screens show for `COc1cc(NC(=O)c2cc(-c3cccnc3)nc3ccc(Br)cc23)cc(OC)c1`?
D3 antag: 27; GLP1R ag: 4%; D3 ag: 36*; GLP-1R inv ag: 19%

What do the screens show for `Cc1ccc(C2CC(=O)C(C=NCCN3CCN(C(=S)Nc4ccc(F)cc4)CC3)=C(O)C2)cc1` (stereo not given)?
D3 antag: -11; GLP1R ag: 7%; D3 ag: -5; GLP-1R inv ag: -15%

What do the screens show for `CCCOC(=O)c1ccc(N)cc1`?
GLP1R ag: 2%; D3 ag: -2

What do the screens show for `CC#CCC(C)[C@H](O)/C=C/[C@@H]1[C@H]2c3cccc(CCCC(=O)O)c3O[C@H]2C[C@H]1O` (stereo not given in full)?
D3 ag: 15

Results for Cc1ccc(CNC(=O)C(C)n2c(=O)cc(C(F)(F)F)c3c(C)nn(C)c32)cc1 (stereo not given) ?
D3 ag: 6; GLP-1R inv ag: -1%

Results for Cc1c(Cl)cccc1NC(=O)CCN1CCN(C)CC1 ?
D3 antag: -3; GLP1R ag: 0%; D3 ag: -9; GLP-1R inv ag: 16%

What do the screens show for `Cc1ccc(-n2nc(C(=O)O)nc2-c2ccccc2)cc1`?
D3 antag: -51*; GLP1R ag: 9%; D3 ag: -8; GLP-1R inv ag: 0%

How did NC(=O)C1=C[C@@H](c2ccc(C(F)(F)F)cc2)C[C@@H](OCc2ccc(CO)cc2)O1 do in these assays?
D3 antag: -56*; GLP1R ag: 8%; D3 ag: -7; GLP-1R inv ag: -6%

What do the screens show for `O=C(NCCCN1CCCC1)c1ccc2c(c1)N(Cc1ccccc1F)C(=O)c1ccccc1S2=O` (stereo not given)?
D3 antag: -25; GLP1R ag: 0%; D3 ag: -17; GLP-1R inv ag: 8.9µM*

What do the screens show for `Cc1ccc(NC(=O)NCC2CCN(Cc3cccc(Cl)c3)CC2)cc1Cl`?
D3 antag: -51*; GLP1R ag: 3%; D3 ag: -24; GLP-1R inv ag: 2.2µM*

How did Oc1ccc2ccccc2c1CN1CCN(c2ccccc2F)CC1 do in these assays?
D3 antag: -95*; GLP1R ag: 7%; D3 ag: -6; GLP-1R inv ag: -1%

Results for CC(=O)Nc1ccc(S(=O)(=O)NCc2ccc3c(c2)CCN3C(C)=O)cc1 ?
D3 ag: -10; GLP-1R inv ag: 9%

How did Cc1ccc(-n2c(SCC(=O)Nc3ccc4c(c3)OCO4)nc3c([nH]c4ccccc43)c2=O)cc1 do in these assays?
D3 ag: 7; GLP-1R inv ag: 11%

How did COc1ccc(C(C)C)cc1S(=O)(=O)N1CCN(c2ccccc2)CC1 do in these assays?
D3 antag: -2; GLP1R ag: -2%; D3 ag: -9; GLP-1R inv ag: 8.9µM*

How did O=C(c1ccccc1)N1CCCC(c2nc3c(nnn3Cc3ccccc3)c(=O)[nH]2)C1 (stereo not given) do in these assays?
D3 antag: inconclusive; GLP1R ag: 21%; D3 ag: 8; GLP-1R inv ag: 4%

Bioassay records from PubChem.
